What all share (assay): DAPPL (digital affinity profiling via proximity ligation, sequencing); 10 mM Tris-HCl pH 7.5, 50 mM NaCl, 1 mM DTT, 4% glycerol, room temperature, 30 min; GST-TFs on glutathione beads, 16-mer random dsDNA library, 0.1% formaldehyde crosslink after washing; high values mean tight binding
The target in experiment [1] is T1, FEV (Homo sapiens, UniProt Q99581 1-238).
T1 sequence: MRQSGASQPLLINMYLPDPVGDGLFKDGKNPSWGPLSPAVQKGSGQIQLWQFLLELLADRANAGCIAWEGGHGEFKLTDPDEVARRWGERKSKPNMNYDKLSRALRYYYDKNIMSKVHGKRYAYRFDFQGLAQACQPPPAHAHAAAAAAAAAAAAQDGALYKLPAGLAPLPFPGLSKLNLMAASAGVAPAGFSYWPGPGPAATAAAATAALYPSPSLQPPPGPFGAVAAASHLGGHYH
The settings on record: protein: recombinant; tags: N-terminal GST; dsDNA, one strand shown. The gist of the method:
(§1)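 Yeast served to express human transcription factors as GST fusions, which were then captured on glutathione beads and labelled with DNA barcodes. Pooled with a tag-only sample, they were incubated with 200 nmole of a 16-mer random double-stranded DNA library for 30 min at room temperature in Tris/NaCl/DTT/glycerol buffer, washed, crosslinked with 0.1% formaldehyde, ligated by proximity, amplified by PCR and sequenced. Dividing each hexamer's read frequency for a factor by its frequency for the tag-only sample gives the binding signal.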

Experiment [2] deals with ETV5 (Homo sapiens, UniProt P41161 1-510). To be noted: protein: recombinant; tags: N-terminal GST; dsDNA, one strand shown. The gist of the method:
as §1

For experiment [3], the target named is HSF1 (Homo sapiens, UniProt Q00613 1-529). The settings on record: protein: recombinant; tags: N-terminal GST; chain copies: 3; dsDNA, one strand shown. The gist of the method:
as §1

The target in experiment [4] is T2, SPIC (Homo sapiens, UniProt Q8N5J4 1-248).
T2 sequence: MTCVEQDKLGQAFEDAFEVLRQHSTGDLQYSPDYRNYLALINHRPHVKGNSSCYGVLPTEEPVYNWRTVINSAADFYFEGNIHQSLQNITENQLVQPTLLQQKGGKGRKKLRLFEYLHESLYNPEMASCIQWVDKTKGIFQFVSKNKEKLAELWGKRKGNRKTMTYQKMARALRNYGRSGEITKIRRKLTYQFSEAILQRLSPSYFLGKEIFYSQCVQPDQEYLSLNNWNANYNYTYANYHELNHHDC
The settings on record: protein: recombinant; tags: N-terminal GST; dsDNA, one strand shown. The gist of the method:
as §1

The target in experiment [5] is ELF4 (Homo sapiens, UniProt Q99607 1-663). The settings on record: protein: recombinant; tags: N-terminal GST; dsDNA, one strand shown. The gist of the method:
as §1

For experiment [6], the target named is T3, ELK4 (Homo sapiens, UniProt P28324-2 1-405).
T3 sequence: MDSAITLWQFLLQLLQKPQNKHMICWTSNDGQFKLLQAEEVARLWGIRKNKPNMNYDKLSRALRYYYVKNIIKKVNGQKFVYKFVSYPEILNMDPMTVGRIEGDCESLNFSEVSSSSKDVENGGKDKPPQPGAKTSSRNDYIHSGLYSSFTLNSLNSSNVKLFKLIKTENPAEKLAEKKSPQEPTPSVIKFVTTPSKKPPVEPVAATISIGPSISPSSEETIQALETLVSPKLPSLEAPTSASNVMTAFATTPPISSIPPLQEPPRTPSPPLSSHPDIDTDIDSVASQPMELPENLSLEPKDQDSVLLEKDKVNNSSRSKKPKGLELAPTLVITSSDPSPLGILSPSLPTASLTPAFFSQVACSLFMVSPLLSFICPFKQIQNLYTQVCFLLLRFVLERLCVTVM
To be noted: protein: recombinant; tags: N-terminal GST; dsDNA, one strand shown. Summed up: as §1

For experiment [7], the target named is T4, ETV2 (Homo sapiens, UniProt O00321 1-342).
T4 sequence: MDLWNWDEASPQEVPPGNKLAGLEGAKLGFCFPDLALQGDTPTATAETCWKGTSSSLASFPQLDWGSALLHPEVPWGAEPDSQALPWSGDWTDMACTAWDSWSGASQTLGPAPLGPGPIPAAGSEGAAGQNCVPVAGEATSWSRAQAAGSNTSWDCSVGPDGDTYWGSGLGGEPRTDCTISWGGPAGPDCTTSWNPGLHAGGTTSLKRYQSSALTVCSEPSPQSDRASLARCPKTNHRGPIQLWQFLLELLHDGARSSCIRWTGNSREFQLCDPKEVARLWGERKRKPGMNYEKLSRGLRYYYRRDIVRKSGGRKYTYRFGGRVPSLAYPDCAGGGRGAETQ
To be noted: protein: recombinant; tags: N-terminal GST; dsDNA, one strand shown. The gist of the method: as §1

Experiment [8] deals with T5, ELF3 (Homo sapiens, UniProt P78545 1-371).
T5 sequence: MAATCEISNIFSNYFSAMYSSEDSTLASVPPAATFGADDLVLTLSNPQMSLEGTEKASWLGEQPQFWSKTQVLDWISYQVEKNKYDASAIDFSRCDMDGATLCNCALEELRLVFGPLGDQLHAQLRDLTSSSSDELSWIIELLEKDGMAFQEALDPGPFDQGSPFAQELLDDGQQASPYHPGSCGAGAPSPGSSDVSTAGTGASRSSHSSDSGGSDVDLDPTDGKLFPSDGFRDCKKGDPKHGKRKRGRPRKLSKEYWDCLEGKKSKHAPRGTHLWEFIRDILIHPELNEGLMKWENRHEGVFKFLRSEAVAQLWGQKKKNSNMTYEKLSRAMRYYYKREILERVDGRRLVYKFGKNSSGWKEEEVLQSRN
The settings on record: protein: recombinant; tags: N-terminal GST; dsDNA, one strand shown. Summed up:
as §1

The target in experiment [9] is CRX (Homo sapiens, UniProt O43186 1-299). To be noted: protein: recombinant; tags: N-terminal GST; dsDNA, one strand shown. The gist of the method:
as §1

Experiment [10] has as its target ETV1 (Homo sapiens, UniProt P50549 1-477). The settings on record: protein: recombinant; tags: N-terminal GST; dsDNA, one strand shown. Summed up: as §1

Chain of HSF1 (Q00613 whole entry): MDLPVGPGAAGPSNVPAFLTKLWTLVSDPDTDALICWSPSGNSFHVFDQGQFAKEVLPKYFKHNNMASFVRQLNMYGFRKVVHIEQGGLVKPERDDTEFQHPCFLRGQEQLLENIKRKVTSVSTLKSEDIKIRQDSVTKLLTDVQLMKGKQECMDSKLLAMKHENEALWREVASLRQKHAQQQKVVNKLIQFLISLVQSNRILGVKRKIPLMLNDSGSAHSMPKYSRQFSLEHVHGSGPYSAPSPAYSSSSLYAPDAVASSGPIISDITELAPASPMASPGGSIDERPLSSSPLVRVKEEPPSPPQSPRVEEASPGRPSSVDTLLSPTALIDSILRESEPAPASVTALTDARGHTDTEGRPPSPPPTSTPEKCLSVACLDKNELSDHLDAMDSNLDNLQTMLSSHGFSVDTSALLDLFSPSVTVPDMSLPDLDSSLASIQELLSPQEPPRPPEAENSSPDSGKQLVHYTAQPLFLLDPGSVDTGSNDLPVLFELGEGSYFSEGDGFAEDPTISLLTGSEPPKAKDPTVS
Chain of ETV5 (P41161 whole entry): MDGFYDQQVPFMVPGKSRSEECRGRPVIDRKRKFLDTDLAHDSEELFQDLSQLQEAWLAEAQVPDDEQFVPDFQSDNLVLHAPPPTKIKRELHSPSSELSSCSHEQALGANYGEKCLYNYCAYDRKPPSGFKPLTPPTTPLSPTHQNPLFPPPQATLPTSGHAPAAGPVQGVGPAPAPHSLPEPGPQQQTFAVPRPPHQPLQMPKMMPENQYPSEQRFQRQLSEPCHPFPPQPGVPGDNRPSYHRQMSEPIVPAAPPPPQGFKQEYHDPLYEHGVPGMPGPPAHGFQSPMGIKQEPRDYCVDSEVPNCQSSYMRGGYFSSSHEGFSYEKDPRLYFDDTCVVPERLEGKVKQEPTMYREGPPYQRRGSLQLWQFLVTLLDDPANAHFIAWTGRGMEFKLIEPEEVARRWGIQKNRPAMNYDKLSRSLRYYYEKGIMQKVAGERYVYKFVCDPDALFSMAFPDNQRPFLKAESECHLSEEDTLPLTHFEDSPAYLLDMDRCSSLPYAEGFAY
Chain of CRX (O43186 whole entry): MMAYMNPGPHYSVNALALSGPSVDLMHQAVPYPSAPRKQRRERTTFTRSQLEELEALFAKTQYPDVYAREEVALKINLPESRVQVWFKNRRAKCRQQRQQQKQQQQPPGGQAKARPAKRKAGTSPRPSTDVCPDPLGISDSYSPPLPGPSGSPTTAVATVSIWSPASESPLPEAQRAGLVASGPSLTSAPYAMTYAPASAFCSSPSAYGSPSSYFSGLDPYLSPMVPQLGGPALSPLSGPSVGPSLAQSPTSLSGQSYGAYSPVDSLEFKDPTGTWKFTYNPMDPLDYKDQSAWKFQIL
Chain of ETV1 (P50549 whole entry): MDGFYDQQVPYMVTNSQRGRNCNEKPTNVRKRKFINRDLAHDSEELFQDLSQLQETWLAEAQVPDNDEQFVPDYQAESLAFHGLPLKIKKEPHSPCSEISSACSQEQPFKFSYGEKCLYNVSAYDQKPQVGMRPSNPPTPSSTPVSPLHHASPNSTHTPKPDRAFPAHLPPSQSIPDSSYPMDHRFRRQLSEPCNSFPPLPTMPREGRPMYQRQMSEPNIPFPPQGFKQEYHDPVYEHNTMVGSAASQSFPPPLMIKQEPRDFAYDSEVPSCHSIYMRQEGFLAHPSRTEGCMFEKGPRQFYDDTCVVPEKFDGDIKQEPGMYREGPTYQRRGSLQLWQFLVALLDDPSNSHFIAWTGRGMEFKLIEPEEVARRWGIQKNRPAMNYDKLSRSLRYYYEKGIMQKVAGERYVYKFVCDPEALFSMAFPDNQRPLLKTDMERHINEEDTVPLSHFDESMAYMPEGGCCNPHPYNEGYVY
Chain of ELF4 (Q99607 whole entry): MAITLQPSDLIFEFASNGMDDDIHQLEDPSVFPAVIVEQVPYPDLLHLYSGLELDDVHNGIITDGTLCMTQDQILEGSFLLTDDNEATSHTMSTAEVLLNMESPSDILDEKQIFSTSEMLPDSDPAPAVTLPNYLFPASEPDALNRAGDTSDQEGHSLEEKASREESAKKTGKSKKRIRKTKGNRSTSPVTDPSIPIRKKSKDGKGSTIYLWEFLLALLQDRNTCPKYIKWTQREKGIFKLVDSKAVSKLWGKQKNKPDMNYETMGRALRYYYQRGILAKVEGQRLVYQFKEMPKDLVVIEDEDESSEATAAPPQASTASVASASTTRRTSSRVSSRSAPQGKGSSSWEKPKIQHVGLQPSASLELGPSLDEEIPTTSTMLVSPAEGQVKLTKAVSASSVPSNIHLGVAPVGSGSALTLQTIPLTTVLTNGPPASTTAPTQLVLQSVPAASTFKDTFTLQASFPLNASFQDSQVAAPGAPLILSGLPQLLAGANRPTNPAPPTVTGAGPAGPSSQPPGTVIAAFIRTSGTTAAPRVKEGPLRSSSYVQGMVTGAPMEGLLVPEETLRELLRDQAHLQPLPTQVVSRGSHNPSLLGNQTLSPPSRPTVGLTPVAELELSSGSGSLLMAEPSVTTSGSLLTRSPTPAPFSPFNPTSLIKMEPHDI

Consider AATGTA, for which the binding signal in experiment [1] was 1.12 fold enrichment (6-mer frequency, TF over GST control); in experiment [2], 1.11 fold enrichment (6-mer frequency, TF over GST control); in experiment [3], 1.16 fold enrichment (6-mer frequency, TF over GST control); in experiment [4], 1.12 fold enrichment (6-mer frequency, TF over GST control); in [5], 1.11 fold enrichment (6-mer frequency, TF over GST control); in experiment [6], 1.32 fold enrichment (6-mer frequency, TF over GST control). The binding signal in experiment [7] was 1.32 fold enrichment (6-mer frequency, TF over GST control); in experiment [8], 1.16 fold enrichment (6-mer frequency, TF over GST control); in experiment [9], 1.1 fold enrichment (6-mer frequency, TF over GST control); in experiment [10] it was 1.23 fold enrichment (6-mer frequency, TF over GST control).

As to CCCGCC, the binding signal in experiment [1] was 1.5 fold enrichment (6-mer frequency, TF over GST control); in experiment [2], 1.31 fold enrichment (6-mer frequency, TF over GST control); in [3], 1.17 fold enrichment (6-mer frequency, TF over GST control); in experiment [4], 1.67 fold enrichment (6-mer frequency, TF over GST control); in experiment [5] it was 1.66 fold enrichment (6-mer frequency, TF over GST control); in experiment [6] it was 1.43 fold enrichment (6-mer frequency, TF over GST control). For the same sequence, the binding signal was 1.6 fold enrichment (6-mer frequency, TF over GST control) in experiment [7]; 1.45 fold enrichment (6-mer frequency, TF over GST control) in [8]; 1.21 fold enrichment (6-mer frequency, TF over GST control) in experiment [9]; 1.5 fold enrichment (6-mer frequency, TF over GST control) in experiment [10].

For the sequence TTAATG, the binding signal was 1.12 fold enrichment (6-mer frequency, TF over GST control) in [1]; 1.27 fold enrichment (6-mer frequency, TF over GST control) in experiment [2]; 1.89 fold enrichment (6-mer frequency, TF over GST control) in experiment [3]; 1.24 fold enrichment (6-mer frequency, TF over GST control) in [4]; 1.26 fold enrichment (6-mer frequency, TF over GST control) in [5]; 1.21 fold enrichment (6-mer frequency, TF over GST control) in experiment [6]. For the same sequence, the binding signal in experiment [7] was 1.31 fold enrichment (6-mer frequency, TF over GST control); in experiment [8], 1.21 fold enrichment (6-mer frequency, TF over GST control); in [9], 2.75 fold enrichment (6-mer frequency, TF over GST control); in [10], 1.29 fold enrichment (6-mer frequency, TF over GST control).

As to CGTATT, the binding signal in experiment [1] is 1.07 fold enrichment (6-mer frequency, TF over GST control); in experiment [2], 1.2 fold enrichment (6-mer frequency, TF over GST control); in experiment [3], 1.21 fold enrichment (6-mer frequency, TF over GST control); in experiment [4], 1.22 fold enrichment (6-mer frequency, TF over GST control); in [5], 1.16 fold enrichment (6-mer frequency, TF over GST control); in experiment [6], 1.18 fold enrichment (6-mer frequency, TF over GST control). In addition, the binding signal in experiment [7] was 1.38 fold enrichment (6-mer frequency, TF over GST control); in [8], 1.04 fold enrichment (6-mer frequency, TF over GST control); in [9], 1.46 fold enrichment (6-mer frequency, TF over GST control); in experiment [10], 1.22 fold enrichment (6-mer frequency, TF over GST control).

Consider TCCTCA, for which the binding signal in experiment [1] is 1.52 fold enrichment (6-mer frequency, TF over GST control); in experiment [2], 1.52 fold enrichment (6-mer frequency, TF over GST control); in experiment [3], 1.2 fold enrichment (6-mer frequency, TF over GST control); in experiment [4] it was 1.63 fold enrichment (6-mer frequency, TF over GST control); in [5], 1.57 fold enrichment (6-mer frequency, TF over GST control); in [6] it was 1.67 fold enrichment (6-mer frequency, TF over GST control). Also, the binding signal in experiment [7] was 1.66 fold enrichment (6-mer frequency, TF over GST control); in experiment [8], 1.44 fold enrichment (6-mer frequency, TF over GST control); in experiment [9] it was 1.4 fold enrichment (6-mer frequency, TF over GST control); in [10], 1.48 fold enrichment (6-mer frequency, TF over GST control).

As for TTCAGG, the binding signal in experiment [1] is 1.05 fold enrichment (6-mer frequency, TF over GST control); in experiment [2], 1.13 fold enrichment (6-mer frequency, TF over GST control); in experiment [3], 1.22 fold enrichment (6-mer frequency, TF over GST control); in experiment [4], 1.13 fold enrichment (6-mer frequency, TF over GST control); in [5], 1.11 fold enrichment (6-mer frequency, TF over GST control); in [6], 1.19 fold enrichment (6-mer frequency, TF over GST control). Besides, the binding signal is 1.14 fold enrichment (6-mer frequency, TF over GST control) in [7]; 1.07 fold enrichment (6-mer frequency, TF over GST control) in experiment [8]; 1.01 fold enrichment (6-mer frequency, TF over GST control) in experiment [9]; 1.15 fold enrichment (6-mer frequency, TF over GST control) in [10].

For AATCAA, the binding signal in [1] is 1.19 fold enrichment (6-mer frequency, TF over GST control); in experiment [2], 1.14 fold enrichment (6-mer frequency, TF over GST control); in [3], 1.13 fold enrichment (6-mer frequency, TF over GST control); in experiment [4], 1.11 fold enrichment (6-mer frequency, TF over GST control); in experiment [5], 1.21 fold enrichment (6-mer frequency, TF over GST control); in [6], 1.18 fold enrichment (6-mer frequency, TF over GST control). Further, the binding signal in experiment [7] is 1.48 fold enrichment (6-mer frequency, TF over GST control); in experiment [8], 1.24 fold enrichment (6-mer frequency, TF over GST control); in [9] it was 1.32 fold enrichment (6-mer frequency, TF over GST control); in [10], 1.19 fold enrichment (6-mer frequency, TF over GST control).

Values taken from PMC7862700, “An all-to-all approach to the identification of sequence-specific readers for epigenetic DNA modifications on cytosine”.
